Reference: PubChem BioAssay (NCATS)
Inconclusive results are not listed. The source made the active and inactive calls. Unless noted, the call rests on the fitted dose curve; in most records, active means well fitted inhibition curve with a large enough effect; inconclusive means small, poorly fitted or top-dose-only effect; inactive means flat fitted curve, though single readings scatter.

target: Aldehyde dehydrogenase, mitochondrial (Homo sapiens) (UniProt P05091); assay: qHTS for Inhibitors of the Aldehyde Dehydrogenase Family (ALDH2) Confirmatory screens (AID 2061303; active means well fitted inhibition curve with a large enough effect; title and protocol of this record describe different tests; further: nearly all actives have a fitted effect of over 45% in size; on activity change, negative = inhibition: on the % scale 0 is the no-effect control and ±100 the full control effect); details: ALDH inhibition qHTS; series mostly up to 45.4 µM; activity change, negative = inhibition: at the top concentration
Potency means the concentration at half of the fitted maximal effect.

SMILES | Potency | activity change, negative = inhibition
O=C1c2ccccc2NC(c2ccc(-c3ccccc3F)o2)N1O (configuration not stated) | 11.3 µM (active) | 
NC(=O)C1CCN(c2nc(-c3ccc(F)cc3)cs2)CC1 |  | 7.29% (inactive)
O=C(CN1C(=O)CC(c2ccco2)Sc2ccccc21)Nc1ccccc1F (configuration not stated) |  | -15.3% (inactive)
N#CN1CCC(NS(=O)(=O)c2ccc(F)cc2)CC1 |  | -1.98% (inactive)
O=C(/C=C/c1ccc([N+](=O)[O-])o1)Nc1cccc([S+](=O)([O-])Nc2ccccc2F)c1 |  | 0% (inactive)
NC(=O)C1CCN(c2ncc(-c3cccc(N4CCOCC4)c3)s2)CC1 |  | -16.8% (inactive)
O=C1CCCC2=C1C(c1[nH]ncc1Cl)NC(=NCc1ncc[nH]1)N2 (configuration not stated) |  | -3.66% (inactive)
CCOC(=O)C1CCN(c2nc(-c3ccc(Br)cc3)cs2)CC1 |  | -22.6% (inactive)
FC(F)(F)c1cc(-c2ccc(CNc3nc(-c4ccncc4)nc4ccccc34)cc2)ccn1 | 8.91 µM (active) | 
Oc1cc(NCCc2cccnc2)cc2cccnc12 |  | 0% (inactive)
Brc1ccc(-c2csc(N3CCC(c4nn[nH]n4)CC3)n2)cc1 |  | -6.06% (inactive)
Cc1ccccc1C#Cc1ccc(CCC(=O)O)cc1 |  | 5.26% (inactive)
Cc1cc(C=CC#N)cc(C)c1Nc1nc(Nc2ccc3c(c2)CCC3)c2[nH]cnc2n1 |  | -1.98% (inactive)
Cc1ccc2nc3sc(C(=O)N4CCN(C)CC4)cc3cc2c1 |  | -16.8% (inactive)
Cc1c(P(=O)(c2ccccc2)c2ccccc2)c2ccccc2n1C |  | -15% (inactive)
Cc1c(C(=O)N(C)CC2CCCO2)[nH]c2c1C(=O)CC(c1ccco1)C2 (configuration not stated) |  | -19.3% (inactive)
O=C1Nc2ccccc2/C1=C\c1ccc(O)c(F)c1 | 0.224 µM (active) | 
NC(=O)C1CCN(c2ncc(-c3cccc(N4CCCC4)c3)s2)CC1 | 12.7 µM (active) | 
COc1ccc(C2=Nn3c(nnc3-c3ccccc3O)SC2)cc1 |  | 1.18% (inactive)
O=C(Nc1cncc(NC(=O)c2cccs2)c1)c1cccs1 |  | -9.08% (inactive)
N#Cc1cc(C2=Nc3ccc(Br)cc3NC(=O)C2)ccn1 |  | -6.95% (inactive)
COc1cc(O)c(C(CC(=O)N2CCCC(C(C)C)C2)c2ccc3c(c2)OCO3)c(OC)c1 (configuration not stated) |  | -17.7% [at 99.5 µM] (inactive)

target: Aldehyde dehydrogenase, mitochondrial (Homo sapiens) (UniProt P05091); assay: qHTS for Inhibitors of the Aldehyde Dehydrogenase Family (ALDH2) Primary screen (AID 2061308); details: ALDH2 enzyme inhibition qHTS, 1536-well; series mostly up to 56 µM; activity change, negative = inhibition: at the top concentration; further: nearly all actives have a fitted effect of over 55% in size;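 on activity change, negative = inhibition: plate controls were vehicle for no effect and reference inhibitor for full effect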

SMILES | activity change, negative = inhibition | Potency
NC(=O)N1CCN(c2nc(-c3ccc(Br)cc3)cs2)CC1 | 8.22% (inactive) | 
Cc1cnc(-c2ccccc2C(C)C)nc1NCC1CN(c2cccnc2)C1 | -22.4% (inactive) | 
COc1cccc(-c2no[n+]([O-])c2C#N)c1 | -5.51% (inactive) | 
Cc1cnc(-c2ccccc2C(C)O)nc1NCC1CCN(c2cccnc2)CC1 (configuration not stated) | -13.4% (inactive) | 
C[C@H]1[C@H](/C=C/c2ccc(-c3ccccc3C#N)cn2)[C@@H]2[C@@H](C)OC(=O)[C@@H]2C[C@@H]1C | -0.652% (inactive) | 
COc1cc2c(cc1O)C(c1ccc(O)cc1)C(C)C(C)C2 (configuration not stated) | -19.5% (inactive) | 
CCOc1ccccc1-c1nnc2n1N=C(c1cccc(OC)c1)CS2 | 11.1% (inactive) | 
O=C(Nc1cncc(O)c1)c1cccs1 | -24.7% (inactive) | 
O=C1CC(c2ccccc2)CC2=C1C1(CCCC1)N=C(Nc1nc3ccccc3o1)N2 (configuration not stated) | -0.9% (inactive) | 
CC(=O)N1CCN(c2ccc(NCc3ccc(C)cc3)cc2)CC1 | -21.4% (inactive) | 
CC(=O)NC(c1ccco1)c1cc(Cl)c2ccc(N3CCCCC3)nc2c1O (configuration not stated) | -21.4% (inactive) | 
COc1cc(O)c(C(CC(=O)N2CCCC(CN3CCCCC3)C2)c2ccc3c(c2)OCO3)c(OC)c1 (configuration not stated) | -30% [at 114 µM] (inactive) | 
N#CC1CCN(c2nc(-c3ccc(Br)cc3)cs2)CC1 | -2.96% (inactive) | 
CS(=O)(=O)c1ccc(C(=O)OCC(=O)N2Cc3ccccc3C2)cc1[N+](=O)[O-] | -16.1% (inactive) | 
CN1CCN(c2cccc(CNc3nn4c(=O)c5ccccc5nc4s3)c2)CC1 | -14.5% (inactive) | 
Clc1ncoc1-c1c[nH]c2ccccc12 | 5.63% (inactive) | 
CN1CCN(c2nn3c(=O)c4ccccc4nc3s2)CC1 | -22.7% (inactive) | 
C#Cc1nc(Nc2cccc(Cl)c2)nc(NC2CCCC2)n1 | -9.2% (inactive) | 
O=C1c2ccccc2NC(c2ccc(-c3ccccc3F)o2)N1O (configuration not stated) |  | 8.91 µM (active)
NC(=O)C1CCN(c2nc(-c3ccc(F)cc3)cs2)CC1 | 9.88% (inactive) | 

SMILES | activity change, negative = inhibition | Potency
O=C(CN1C(=O)CC(c2ccco2)Sc2ccccc21)Nc1ccccc1F (configuration not stated) | -8.12% (inactive) | 
N#CN1CCC(NS(=O)(=O)c2ccc(F)cc2)CC1 | -0.865% (inactive) | 
O=C(/C=C/c1ccc([N+](=O)[O-])o1)Nc1cccc([S+](=O)([O-])Nc2ccccc2F)c1 | -20.7% (inactive) | 
NC(=O)C1CCN(c2ncc(-c3cccc(N4CCOCC4)c3)s2)CC1 | -7.81% (inactive) | 
O=C1CCCC2=C1C(c1[nH]ncc1Cl)NC(=NCc1ncc[nH]1)N2 (configuration not stated) | 5.77% (inactive) | 
CCOC(=O)C1CCN(c2nc(-c3ccc(Br)cc3)cs2)CC1 | -5.95% (inactive) | 
FC(F)(F)c1cc(-c2ccc(CNc3nc(-c4ccncc4)nc4ccccc34)cc2)ccn1 | -1.68% (inactive) | 
Oc1cc(NCCc2cccnc2)cc2cccnc12 | -18.3% (inactive) | 
Brc1ccc(-c2csc(N3CCC(c4nn[nH]n4)CC3)n2)cc1 | 8.8% (inactive) | 
Cc1ccccc1C#Cc1ccc(CCC(=O)O)cc1 | 9.6% (inactive) | 
Cc1cc(C=CC#N)cc(C)c1Nc1nc(Nc2ccc3c(c2)CCC3)c2[nH]cnc2n1 | -14.6% (inactive) | 
Cc1ccc2nc3sc(C(=O)N4CCN(C)CC4)cc3cc2c1 | -7.33% (inactive) | 
Cc1c(P(=O)(c2ccccc2)c2ccccc2)c2ccccc2n1C | -20.3% (inactive) | 
Cc1c(C(=O)N(C)CC2CCCO2)[nH]c2c1C(=O)CC(c1ccco1)C2 (configuration not stated) | -15.9% (inactive) | 
O=C1Nc2ccccc2/C1=C\c1ccc(O)c(F)c1 |  | 2.51 µM (active)
NC(=O)C1CCN(c2ncc(-c3cccc(N4CCCC4)c3)s2)CC1 | -0.0856% (inactive) | 
COc1ccc(C2=Nn3c(nnc3-c3ccccc3O)SC2)cc1 | 11.9% (inactive) | 
O=C(Nc1cncc(NC(=O)c2cccs2)c1)c1cccs1 | 6.96% (inactive) | 
N#Cc1cc(C2=Nc3ccc(Br)cc3NC(=O)C2)ccn1 | 4.91% (inactive) | 
COc1cc(O)c(C(CC(=O)N2CCCC(C(C)C)C2)c2ccc3c(c2)OCO3)c(OC)c1 (configuration not stated) | -6.39% [at 114 µM] (inactive) | 
